Drawing on paper PMC7862700, “An all-to-all approach to the identification of sequence-specific readers for epigenetic DNA modifications on cytosine”, this text covers binding signal for one sequence.

Common to all, as to experiment: DAPPL (digital affinity profiling via proximity ligation, sequencing); 10 mM Tris-HCl pH 7.5, 50 mM NaCl, 1 mM DTT, 4% glycerol, room temperature, 30 min; GST-TFs on glutathione beads, 16-mer random dsDNA library, 0.1% formaldehyde crosslink after washing; high values mean tight binding
The target in one experiment is T1, FLI1 (Homo sapiens, UniProt Q01543 1-452).
T1 sequence: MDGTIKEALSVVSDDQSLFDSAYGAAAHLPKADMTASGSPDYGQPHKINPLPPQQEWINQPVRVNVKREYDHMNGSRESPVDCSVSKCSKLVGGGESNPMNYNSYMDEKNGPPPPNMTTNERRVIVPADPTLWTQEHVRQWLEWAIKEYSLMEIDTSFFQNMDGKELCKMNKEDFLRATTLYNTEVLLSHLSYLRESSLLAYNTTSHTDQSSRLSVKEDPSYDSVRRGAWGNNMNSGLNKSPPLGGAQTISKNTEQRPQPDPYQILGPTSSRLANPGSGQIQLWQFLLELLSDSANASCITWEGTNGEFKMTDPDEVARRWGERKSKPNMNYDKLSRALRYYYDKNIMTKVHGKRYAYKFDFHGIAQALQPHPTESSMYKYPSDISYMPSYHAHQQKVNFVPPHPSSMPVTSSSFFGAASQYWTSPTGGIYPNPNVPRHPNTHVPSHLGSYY
The note with it: protein: recombinant; tags: N-terminal GST; dsDNA, one strand shown. Put shortly: (§1)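 Yeast served to express human transcription factors as GST fusions, which were then captured on glutathione beads and labelled with DNA barcodes. Pooled with a tag-only sample, they were incubated with 200 nmole of a 16-mer random double-stranded DNA library for 30 min at room temperature in Tris/NaCl/DTT/glycerol buffer, washed, crosslinked with 0.1% formaldehyde, ligated by proximity, amplified by PCR and sequenced. Dividing each hexamer's read frequency for a factor by its frequency for the tag-only sample gives the binding signal.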

The next experiment deals with T2, ELK1 (Homo sapiens, UniProt P19419 1-428).
T2 sequence: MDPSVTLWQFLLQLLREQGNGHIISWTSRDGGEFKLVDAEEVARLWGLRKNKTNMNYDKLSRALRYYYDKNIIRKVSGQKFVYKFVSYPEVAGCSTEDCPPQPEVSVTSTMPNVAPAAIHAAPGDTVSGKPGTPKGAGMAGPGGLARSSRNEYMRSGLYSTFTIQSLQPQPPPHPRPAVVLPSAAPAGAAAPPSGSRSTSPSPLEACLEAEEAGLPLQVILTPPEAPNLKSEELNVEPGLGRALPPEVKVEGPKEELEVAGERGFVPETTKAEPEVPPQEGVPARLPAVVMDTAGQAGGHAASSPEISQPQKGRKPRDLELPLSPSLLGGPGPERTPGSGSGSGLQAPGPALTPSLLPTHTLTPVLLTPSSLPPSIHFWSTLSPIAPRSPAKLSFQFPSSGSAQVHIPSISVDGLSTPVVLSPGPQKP
To be noted: protein: recombinant; tags: N-terminal GST; dsDNA, one strand shown. Put shortly: as §1

The target in a further experiment is T3, GABPA (Homo sapiens, UniProt Q06546 1-454).
T3 sequence: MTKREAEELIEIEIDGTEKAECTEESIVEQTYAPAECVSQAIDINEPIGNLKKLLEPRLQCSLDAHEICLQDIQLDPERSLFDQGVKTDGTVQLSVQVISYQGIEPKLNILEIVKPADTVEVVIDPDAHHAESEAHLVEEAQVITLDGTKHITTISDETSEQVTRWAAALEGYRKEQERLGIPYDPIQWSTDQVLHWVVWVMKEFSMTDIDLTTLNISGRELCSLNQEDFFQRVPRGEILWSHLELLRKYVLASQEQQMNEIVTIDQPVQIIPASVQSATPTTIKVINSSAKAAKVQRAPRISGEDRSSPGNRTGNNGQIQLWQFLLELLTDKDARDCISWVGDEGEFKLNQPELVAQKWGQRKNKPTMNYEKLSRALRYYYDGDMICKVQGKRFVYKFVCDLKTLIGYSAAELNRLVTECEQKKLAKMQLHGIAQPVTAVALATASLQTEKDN
The note with it: protein: recombinant; tags: N-terminal GST; dsDNA, one strand shown. Put shortly: as §1

For a further experiment, the target named is T4, ERG (Homo sapiens, UniProt P11308 1-479).
T4 sequence: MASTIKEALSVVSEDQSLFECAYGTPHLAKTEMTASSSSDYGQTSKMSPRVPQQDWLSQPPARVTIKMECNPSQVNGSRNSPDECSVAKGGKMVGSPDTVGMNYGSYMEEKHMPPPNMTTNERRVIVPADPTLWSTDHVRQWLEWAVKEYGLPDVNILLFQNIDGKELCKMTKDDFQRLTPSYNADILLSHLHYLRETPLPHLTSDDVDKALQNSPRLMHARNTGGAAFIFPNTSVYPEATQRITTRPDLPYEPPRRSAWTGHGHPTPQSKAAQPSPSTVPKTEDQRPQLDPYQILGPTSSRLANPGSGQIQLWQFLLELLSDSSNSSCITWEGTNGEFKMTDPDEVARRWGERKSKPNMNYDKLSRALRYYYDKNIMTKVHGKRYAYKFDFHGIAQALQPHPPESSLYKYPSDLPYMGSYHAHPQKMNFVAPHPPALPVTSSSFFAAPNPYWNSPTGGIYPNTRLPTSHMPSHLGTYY
The note with it: protein: recombinant; tags: N-terminal GST; dsDNA, one strand shown. Put shortly: as §1

The target in the next experiment is ELF1 (Homo sapiens, UniProt P32519 1-619). The note with it: protein: recombinant; tags: N-terminal GST; dsDNA, one strand shown. Put shortly:
as §1

A further experiment addresses T5, EHF (Homo sapiens, UniProt Q9NZC4 1-300).
T5 sequence: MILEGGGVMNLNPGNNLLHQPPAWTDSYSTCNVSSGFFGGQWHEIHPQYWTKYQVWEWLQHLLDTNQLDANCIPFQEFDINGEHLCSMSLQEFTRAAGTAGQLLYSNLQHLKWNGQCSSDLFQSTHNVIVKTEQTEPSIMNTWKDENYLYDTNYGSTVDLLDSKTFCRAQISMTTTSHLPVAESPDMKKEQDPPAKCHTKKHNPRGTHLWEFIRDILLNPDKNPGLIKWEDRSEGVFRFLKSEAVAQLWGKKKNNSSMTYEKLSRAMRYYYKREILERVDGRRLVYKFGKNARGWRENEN
To be noted: protein: recombinant; tags: N-terminal GST; dsDNA, one strand shown. A digest of the protocol: as §1

The next experiment deals with SPI1 (Homo sapiens, UniProt P17947 1-270). To be noted: protein: recombinant; tags: N-terminal GST; dsDNA, one strand shown. A digest of the protocol: as §1
The target of another experiment is SPIB (Homo sapiens, UniProt Q01892 1-262). The note with it: protein: recombinant; tags: N-terminal GST; dsDNA, one strand shown. A digest of the protocol:
as §1

For a further experiment, the target named is T6, ELK3 (Homo sapiens, UniProt P41970 1-407).
T6 sequence: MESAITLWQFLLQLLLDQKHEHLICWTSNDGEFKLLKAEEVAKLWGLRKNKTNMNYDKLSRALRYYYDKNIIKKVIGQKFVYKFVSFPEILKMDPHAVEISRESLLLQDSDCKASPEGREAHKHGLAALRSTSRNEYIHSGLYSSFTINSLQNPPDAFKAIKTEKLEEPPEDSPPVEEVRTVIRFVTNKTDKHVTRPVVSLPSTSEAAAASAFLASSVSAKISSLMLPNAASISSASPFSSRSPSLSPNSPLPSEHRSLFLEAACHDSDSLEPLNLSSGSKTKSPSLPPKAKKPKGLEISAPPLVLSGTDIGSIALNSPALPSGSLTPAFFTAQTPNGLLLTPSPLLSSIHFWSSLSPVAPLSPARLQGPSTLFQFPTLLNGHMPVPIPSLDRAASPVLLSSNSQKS
The note with it: protein: recombinant; tags: N-terminal GST; dsDNA, one strand shown. A digest of the protocol:
as §1

For a further experiment, the target named is T7, FEV (Homo sapiens, UniProt Q99581 1-238).
T7 sequence: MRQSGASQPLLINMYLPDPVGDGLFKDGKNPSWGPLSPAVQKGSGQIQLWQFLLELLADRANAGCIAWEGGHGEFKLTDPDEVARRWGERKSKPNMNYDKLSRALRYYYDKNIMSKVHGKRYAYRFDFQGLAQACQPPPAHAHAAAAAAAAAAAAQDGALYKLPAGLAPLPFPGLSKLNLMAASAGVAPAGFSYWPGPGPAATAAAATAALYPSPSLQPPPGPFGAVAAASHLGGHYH
The note with it: protein: recombinant; tags: N-terminal GST; dsDNA, one strand shown. A digest of the protocol:
as §1

The next experiment concerns the target ETV5 (Homo sapiens, UniProt P41161 1-510). To be noted: protein: recombinant; tags: N-terminal GST; dsDNA, one strand shown. A digest of the protocol: as §1
A further experiment has as its target HSF1 (Homo sapiens, UniProt Q00613 1-529). To be noted: protein: recombinant; tags: N-terminal GST; chain copies: 3; dsDNA, one strand shown. A digest of the protocol:
as §1

The target in a further experiment is T8, SPIC (Homo sapiens, UniProt Q8N5J4 1-248).
T8 sequence: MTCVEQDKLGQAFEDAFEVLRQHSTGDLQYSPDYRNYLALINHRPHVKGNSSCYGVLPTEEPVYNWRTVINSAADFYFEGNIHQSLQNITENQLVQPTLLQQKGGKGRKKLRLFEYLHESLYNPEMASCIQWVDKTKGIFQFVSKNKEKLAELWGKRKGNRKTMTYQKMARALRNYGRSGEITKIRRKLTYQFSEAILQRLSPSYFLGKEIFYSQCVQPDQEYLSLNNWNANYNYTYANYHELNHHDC
To be noted: protein: recombinant; tags: N-terminal GST; dsDNA, one strand shown. A digest of the protocol: as §1

A further experiment deals with ELF4 (Homo sapiens, UniProt Q99607 1-663). The note with it: protein: recombinant; tags: N-terminal GST; dsDNA, one strand shown. A digest of the protocol:
as §1

In a further experiment the target is T9, ELK4 (Homo sapiens, UniProt P28324-2 1-405).
T9 sequence: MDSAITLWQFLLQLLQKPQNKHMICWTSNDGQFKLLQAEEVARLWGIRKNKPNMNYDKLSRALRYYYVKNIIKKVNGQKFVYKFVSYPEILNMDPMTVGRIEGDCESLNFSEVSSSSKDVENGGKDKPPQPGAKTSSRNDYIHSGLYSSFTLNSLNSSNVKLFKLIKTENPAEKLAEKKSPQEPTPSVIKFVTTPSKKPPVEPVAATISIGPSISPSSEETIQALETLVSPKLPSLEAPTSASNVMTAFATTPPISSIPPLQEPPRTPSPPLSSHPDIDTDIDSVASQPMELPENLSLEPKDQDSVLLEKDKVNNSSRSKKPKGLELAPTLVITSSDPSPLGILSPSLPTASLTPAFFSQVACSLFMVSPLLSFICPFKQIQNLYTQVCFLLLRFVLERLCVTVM
The note with it: protein: recombinant; tags: N-terminal GST; dsDNA, one strand shown. Put shortly:
as §1

A further experiment addresses T10, ELF3 (Homo sapiens, UniProt P78545 1-371).
T10 sequence: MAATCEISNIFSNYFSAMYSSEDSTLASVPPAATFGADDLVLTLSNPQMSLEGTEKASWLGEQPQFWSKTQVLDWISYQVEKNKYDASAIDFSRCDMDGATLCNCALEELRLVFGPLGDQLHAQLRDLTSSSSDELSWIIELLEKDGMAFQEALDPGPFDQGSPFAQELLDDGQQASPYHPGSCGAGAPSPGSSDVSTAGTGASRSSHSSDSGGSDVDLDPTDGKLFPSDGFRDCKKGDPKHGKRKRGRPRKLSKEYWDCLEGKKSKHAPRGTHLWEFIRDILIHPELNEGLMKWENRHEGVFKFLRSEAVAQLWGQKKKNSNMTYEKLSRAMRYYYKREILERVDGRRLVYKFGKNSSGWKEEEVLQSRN
The note with it: protein: recombinant; tags: N-terminal GST; dsDNA, one strand shown. Put shortly:
as §1

In another experiment the target is CRX (Homo sapiens, UniProt O43186 1-299). To be noted: protein: recombinant; tags: N-terminal GST; dsDNA, one strand shown. Put shortly:
as §1

For another experiment, the target named is ETV1 (Homo sapiens, UniProt P50549 1-477). The note with it: protein: recombinant; tags: N-terminal GST; dsDNA, one strand shown. Put shortly:
as §1

Chain of ETV5 (P41161 whole entry): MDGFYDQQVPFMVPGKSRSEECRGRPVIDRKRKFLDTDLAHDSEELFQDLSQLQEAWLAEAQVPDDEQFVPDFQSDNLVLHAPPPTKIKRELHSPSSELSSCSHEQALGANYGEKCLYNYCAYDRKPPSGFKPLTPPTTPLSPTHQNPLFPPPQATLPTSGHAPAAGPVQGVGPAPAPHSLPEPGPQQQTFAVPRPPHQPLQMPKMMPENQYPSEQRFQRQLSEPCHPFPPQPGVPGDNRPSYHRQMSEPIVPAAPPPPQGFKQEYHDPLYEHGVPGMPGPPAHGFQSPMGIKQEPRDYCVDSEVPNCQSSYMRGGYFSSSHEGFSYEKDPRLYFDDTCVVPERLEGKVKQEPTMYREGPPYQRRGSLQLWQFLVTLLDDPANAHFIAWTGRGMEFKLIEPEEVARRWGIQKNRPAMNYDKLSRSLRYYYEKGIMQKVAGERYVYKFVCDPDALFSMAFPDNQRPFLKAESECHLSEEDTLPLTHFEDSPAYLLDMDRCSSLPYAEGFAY
Chain of SPIB (Q01892 whole entry): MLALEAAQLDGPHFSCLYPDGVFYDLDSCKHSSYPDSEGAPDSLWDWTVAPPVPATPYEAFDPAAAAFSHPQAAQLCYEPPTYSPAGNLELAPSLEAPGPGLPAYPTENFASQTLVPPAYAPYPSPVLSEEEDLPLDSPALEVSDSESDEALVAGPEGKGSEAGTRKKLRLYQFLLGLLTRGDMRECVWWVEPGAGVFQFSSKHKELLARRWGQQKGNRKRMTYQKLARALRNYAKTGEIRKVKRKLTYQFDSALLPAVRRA
Chain of HSF1 (Q00613 whole entry): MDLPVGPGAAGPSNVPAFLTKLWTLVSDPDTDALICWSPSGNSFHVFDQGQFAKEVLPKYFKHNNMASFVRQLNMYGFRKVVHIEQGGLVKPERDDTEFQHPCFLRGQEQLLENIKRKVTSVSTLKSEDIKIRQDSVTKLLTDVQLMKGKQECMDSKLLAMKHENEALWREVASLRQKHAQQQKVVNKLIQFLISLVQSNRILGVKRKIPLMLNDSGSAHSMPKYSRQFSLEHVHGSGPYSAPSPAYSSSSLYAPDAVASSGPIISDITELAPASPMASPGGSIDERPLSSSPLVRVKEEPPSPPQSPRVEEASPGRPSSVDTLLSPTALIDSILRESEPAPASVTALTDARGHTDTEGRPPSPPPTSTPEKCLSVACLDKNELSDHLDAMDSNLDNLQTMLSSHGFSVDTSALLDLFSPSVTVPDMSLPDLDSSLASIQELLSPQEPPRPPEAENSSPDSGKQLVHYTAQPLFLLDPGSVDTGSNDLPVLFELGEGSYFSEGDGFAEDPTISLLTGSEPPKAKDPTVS
Chain of ETV1 (P50549 whole entry): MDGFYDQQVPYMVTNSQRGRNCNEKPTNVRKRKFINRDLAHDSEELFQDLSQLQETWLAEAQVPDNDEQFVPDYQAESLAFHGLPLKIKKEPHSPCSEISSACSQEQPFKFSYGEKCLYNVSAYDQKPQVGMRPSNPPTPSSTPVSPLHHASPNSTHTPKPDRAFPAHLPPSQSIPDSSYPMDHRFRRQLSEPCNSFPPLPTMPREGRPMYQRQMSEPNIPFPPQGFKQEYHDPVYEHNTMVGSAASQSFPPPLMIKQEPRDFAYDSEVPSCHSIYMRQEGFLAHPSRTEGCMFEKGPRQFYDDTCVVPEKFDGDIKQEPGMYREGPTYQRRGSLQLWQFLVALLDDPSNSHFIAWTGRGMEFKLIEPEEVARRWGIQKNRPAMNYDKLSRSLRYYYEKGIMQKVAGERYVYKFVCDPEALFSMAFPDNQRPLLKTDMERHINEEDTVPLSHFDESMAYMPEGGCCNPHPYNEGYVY
Chain of ELF1 (P32519 whole entry): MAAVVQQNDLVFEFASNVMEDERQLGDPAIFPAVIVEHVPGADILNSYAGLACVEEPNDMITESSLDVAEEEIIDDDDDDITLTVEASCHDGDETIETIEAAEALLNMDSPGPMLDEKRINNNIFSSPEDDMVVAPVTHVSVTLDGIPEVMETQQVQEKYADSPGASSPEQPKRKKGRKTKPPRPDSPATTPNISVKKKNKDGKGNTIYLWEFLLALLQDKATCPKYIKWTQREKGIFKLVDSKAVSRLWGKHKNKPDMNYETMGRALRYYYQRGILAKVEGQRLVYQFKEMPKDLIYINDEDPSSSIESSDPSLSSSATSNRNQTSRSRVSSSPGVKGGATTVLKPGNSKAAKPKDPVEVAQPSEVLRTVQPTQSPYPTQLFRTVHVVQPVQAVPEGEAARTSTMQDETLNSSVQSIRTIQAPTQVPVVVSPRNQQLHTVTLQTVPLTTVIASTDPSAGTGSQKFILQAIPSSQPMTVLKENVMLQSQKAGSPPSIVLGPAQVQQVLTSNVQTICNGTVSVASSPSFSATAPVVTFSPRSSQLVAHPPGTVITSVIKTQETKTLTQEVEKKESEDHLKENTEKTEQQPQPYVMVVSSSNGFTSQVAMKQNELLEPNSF
Chain of ELF4 (Q99607 whole entry): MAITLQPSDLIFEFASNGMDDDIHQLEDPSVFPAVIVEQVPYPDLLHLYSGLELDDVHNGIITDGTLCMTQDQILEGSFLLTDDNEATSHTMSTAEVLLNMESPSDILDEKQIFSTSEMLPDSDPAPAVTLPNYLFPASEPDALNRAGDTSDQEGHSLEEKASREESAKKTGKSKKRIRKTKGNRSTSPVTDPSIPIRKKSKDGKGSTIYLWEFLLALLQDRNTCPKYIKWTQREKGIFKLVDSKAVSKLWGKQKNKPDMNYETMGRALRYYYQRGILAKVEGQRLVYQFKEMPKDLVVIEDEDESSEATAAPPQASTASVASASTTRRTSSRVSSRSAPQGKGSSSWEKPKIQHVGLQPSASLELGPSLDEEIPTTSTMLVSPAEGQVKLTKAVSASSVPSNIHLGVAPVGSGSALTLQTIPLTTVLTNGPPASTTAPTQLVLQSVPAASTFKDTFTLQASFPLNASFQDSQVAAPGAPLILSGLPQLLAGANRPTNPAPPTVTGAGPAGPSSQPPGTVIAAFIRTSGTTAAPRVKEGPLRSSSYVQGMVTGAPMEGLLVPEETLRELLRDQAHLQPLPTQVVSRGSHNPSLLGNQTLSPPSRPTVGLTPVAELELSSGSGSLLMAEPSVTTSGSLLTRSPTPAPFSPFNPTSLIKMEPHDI
Chain of CRX (O43186 whole entry): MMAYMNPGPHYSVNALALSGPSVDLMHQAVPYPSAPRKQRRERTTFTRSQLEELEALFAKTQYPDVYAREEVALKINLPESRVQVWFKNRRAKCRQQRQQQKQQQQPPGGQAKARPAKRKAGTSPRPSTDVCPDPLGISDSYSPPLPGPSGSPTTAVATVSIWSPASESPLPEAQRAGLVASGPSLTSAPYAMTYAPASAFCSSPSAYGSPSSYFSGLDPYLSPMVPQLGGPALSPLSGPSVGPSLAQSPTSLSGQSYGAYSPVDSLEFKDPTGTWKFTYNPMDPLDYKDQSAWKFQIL

Regarding CGAACT, the binding signal with FLI1 was 1.16 fold enrichment (6-mer frequency, TF over GST control); in the experiment with ELK1, 1.17 fold enrichment (6-mer frequency, TF over GST control); in the experiment with GABPA, 1.24 fold enrichment (6-mer frequency, TF over GST control); with ERG it was 1.06 fold enrichment (6-mer frequency, TF over GST control); in the experiment with ELF1, 1.24 fold enrichment (6-mer frequency, TF over GST control); with EHF, 1.17 fold enrichment (6-mer frequency, TF over GST control). Besides, the binding signal is 1.16 fold enrichment (6-mer frequency, TF over GST control) in the experiment with SPI1; 1.03 fold enrichment (6-mer frequency, TF over GST control) in the experiment with SPIB; 1.13 fold enrichment (6-mer frequency, TF over GST control) with ELK3; 1.16 fold enrichment (6-mer frequency, TF over GST control) in the experiment with FEV; 1.19 fold enrichment (6-mer frequency, TF over GST control) in the experiment with ETV5; 1.48 fold enrichment (6-mer frequency, TF over GST control) with HSF1. Moreover, the binding signal with SPIC is 1.01 fold enrichment (6-mer frequency, TF over GST control); in the experiment with ELF4, 1.12 fold enrichment (6-mer frequency, TF over GST control); with ELK4, 1.15 fold enrichment (6-mer frequency, TF over GST control); with ELF3, 1.02 fold enrichment (6-mer frequency, TF over GST control); with CRX it was 1.05 fold enrichment (6-mer frequency, TF over GST control); with ETV1, 1.1 fold enrichment (6-mer frequency, TF over GST control).
